Screening data deposited in PubChem BioAssay by National Center for Advancing Translational Sciences (NCATS).
TDP1 cell noCPT = qHTS for Inhibitors of human tyrosyl-DNA phosphodiesterase 1 (TDP1): qHTS in cells in absence of CPT; DT40 Tdp1-/- hTDP1 cells, no CPT, ATP luminescence, 48 h; Potency, µM (titrated, usually from 46.2 µM), for inactives: at the top dose activity change, negative = growth inhibition, actives largely listed as inhibitors; 15% of 420,000 active; also: potency is read from the fitted curve at half-maximal effect; nearly all actives have a fitted effect of over 55% in size
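Cells were dispensed at 400 per well, compounds added by pin tool, plates incubated ≥48 hr at 37 °C, then CellTiter-Glo added for 30 min at room temperature before luminescence reading. Line: DT40 Tdp1-/- complemented with hTDP1; camptothecin omitted.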
IL-1B inflam inh = blocks inflammasome-driven IL-1 beta release; THP-1 LPS/ATP IL-1B secretion, AlphaLISA, 16 h; stronger effect = lower value; activity change, % at 57.5 µM; 4.7% of 360,000 active; AID 743279; in the data active = activity change below about -50%; inconclusive = mostly about -30% to -49%
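Secreted IL-1B measured by AlphaLISA bead assay after 16 h compound exposure of THP-1 cells; compounds (final up to 57.5 uM) added 1 h before LPS (250 ng/mL) and ATP (1.25 mM) stimulation; lower signal means less secretion.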
DT40 TDP1 CPT = DT40-hTDP1 cell growth loss with CPT; chicken DT40 Tdp1-/-;hTDP1 cells + 20 nM CPT, ATP luminescence, 48 h; Potency, µM (highest dose often 46.2 µM), without a hit: top-dose activity change, negative = growth inhibition, usual class: inhibitors; 12% of 420,000 active; AID 686979; also: potency is read from the fitted curve at half-maximal effect; nearly all actives have a fitted effect of over 55% in size
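Chicken DT40 Tdp1-/- cells complemented with human TDP1, 400 cells/well, exposed to compounds plus 20 nM camptothecin for at least 48 h at 37 C; viability read as ATP content by CellTiter-Glo luminescence.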
Gal4-VP16 FLuc = counter-screen for ROR gamma inhibitors: Gal4-VP16 reporter | Drosophila S2 Gal4-VP16 UAS-luciferase, luminescence, 20 h | Potency, µM (series often up to 53.6 µM), for inactives: at the highest dose activity, negative = inhibition, actives largely listed as inhibitors | 3.5% of 310,000 active;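 also: Gal4-VP16 expression switched on by copper sulfate through the metallothionein promoter; potency is read from the fitted curve at half-maximal effect; nearly all actives have a fitted effect of over 50% in size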
LDHA block = LDHA (human) enzyme inhibition; P00338; purified LDHA, NADH/diaphorase-resazurin fluorescence; stronger effect = lower value; activity change, % (values are at about 110 or 230 µM); 0.15% of 480,000 active; AID 1347041; in the data active = activity change below about -30%; inconclusive = mostly about -25% to -30%;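 also: plate controls were DMSO wells for no effect and wells without enzyme for full effect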
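Human LDH5 (2 nM) was incubated with 0.06 mM NADH and 0.2 mM pyruvate for 5 min at room temperature in Tris pH 7.4. Remaining NADH was coupled through diaphorase/resazurin, and resorufin fluorescence was read at 0 and 20 min.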
RORg inh = ROR gamma (mouse) transcription inhibition; Potency, µM (doses to about 53.6 µM), without a hit: at the highest dose activity change, negative = inhibition, actives largely listed as inhibitors; Drosophila S2 Gal4-RORgamma UAS-luciferase reporter, 20 h; P51450; 5.4% of 310,000 active; also: potency is read from the fitted curve at half-maximal effect; nearly all actives have a fitted effect of over 60% in size
Target sequence (P51450 whole entry, looked up, the tested form may be a part): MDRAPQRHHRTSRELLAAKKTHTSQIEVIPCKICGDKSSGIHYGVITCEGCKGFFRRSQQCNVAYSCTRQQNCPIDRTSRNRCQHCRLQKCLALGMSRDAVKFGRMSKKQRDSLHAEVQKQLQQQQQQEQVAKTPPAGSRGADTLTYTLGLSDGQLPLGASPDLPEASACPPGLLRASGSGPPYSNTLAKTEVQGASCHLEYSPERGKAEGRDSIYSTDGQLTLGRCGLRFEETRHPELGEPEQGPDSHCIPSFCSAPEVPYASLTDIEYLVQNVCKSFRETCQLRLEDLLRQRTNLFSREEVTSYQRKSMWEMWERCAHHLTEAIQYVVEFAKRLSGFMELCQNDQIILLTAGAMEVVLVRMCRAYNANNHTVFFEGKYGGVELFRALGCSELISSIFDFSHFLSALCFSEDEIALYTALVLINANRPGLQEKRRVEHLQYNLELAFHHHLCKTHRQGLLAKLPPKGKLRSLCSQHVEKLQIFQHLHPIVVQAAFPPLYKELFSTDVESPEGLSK
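Luciferase reporter read in Schneider cells carrying Gal4-RORγ (mouse) and UAS-Photinus luciferase; cells given compound 1 h before 700 uM copper sulfate induction, then incubated 20 h at ambient temperature.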
An asterisk follows results filed as active; ? = inconclusive; . = not tested or not shown; [ ] = remark or other dose. Compounds with a hit are over-represented: about 18% of the library has one in this group of screens. Unless noted, calls follow the shape of the dose curve; as a rule, active = well fitted curve in the direction sought with a large enough effect; inconclusive = small, poorly fitted or top-dose-only effect, or another doubt; inactive = no such curve, though single readings can be large; an effect the other way counts as inactive or inconclusive. Unless noted, % is scaled to controls: 0 for no effect and ±100 for the full control effect.

SMILES | TDP1 cell noCPT | IL-1B inflam inh | DT40 TDP1 CPT | Gal4-VP16 FLuc | LDHA block | RORg inh
COc1ccc(NC(=O)c2cccc3c(-c4ccc(O)c(OC)c4)coc23)cc1 | 18.4µM* | -1.3 | ? | . | -5.9 | .
O=C1C2C3c4ccccc4C(c4ccccc43)[C@@H]2C(=O)N1c1ccccn1 (some centres not stated) | 20.6µM* | 9.9 | ? | -4.5% | -0.7 | -13.3%
COc1cc(OC)c(NC(=S)Nc2cccc(C(C)=O)c2)cc1Cl | ? | -7.0 | -9.7% | -0.1% | -1.7 | ?
COc1ccccc1NC(=O)N1CCc2[nH]c3ccc(Cl)cc3c2C1 | ? | . | 20.6µM* | 0.5% | -8.2 | ?
CC/C=C(/C)C(=O)N1CCCC(C(=O)NCC2CC2)C1 (configuration not stated) | . | . | . | . | 6.4 | .
OC(COCC(F)(F)C(F)(F)C(F)(F)C(F)F)Cn1c2ccccc2c2ccccc21 (configuration not stated) | 8.2µM* | -102.9* | 13µM* | 5.01µM* | -6.3 | ?
O=C(Cc1csc(Nc2nc(=S)[nH]c3ccccc23)n1)NCc1ccc(Cl)cc1 | ? | 23.8 | ? | 10µM* | -2.5 | 3.55µM*
O=C(Nc1cccnc1)c1cnn2c(C(F)F)cc(C3CC3)nc12 | 5.17µM* | -15.5 | 14.6µM* | 12.5% | -3.4 | -5.1%
COC(=O)c1ccccc1Sc1ncnc2onc(C)c12 | ? | -102.8* | 14.6µM* | ? | -4.0 | 11.2µM*
CC(C)C(=O)NC(=S)Nc1ccc(S(=O)(=O)Nc2ccccc2)cc1 | -29.4% | 0.8 | -18.3% | 7.7% | -2.2 | -2.8%
CCOC(=O)C1CCN(C2CC(=O)N(c3cccc(Cl)c3)C2=O)CC1 (configuration not stated) | -4.1% | -7.5 | 0.3% | 11.4% | -6.3 | -117.3%
Cc1ccc(C(=O)N(Cc2ccncc2)C2CC2)cc1 | . | . | . | . | 0.5 | .
Cc1cccc(C(=O)NC(C)C2CCCO2)c1 (configuration not stated) | . | . | . | . | 4.7 | .
CCC(CC)C(=O)N1CCc2cc(OC)c(OC)cc2C1COc1ccc2c(C)cc(=O)oc2c1 (configuration not stated) | 16.4µM* | . | ? | . | -11.8 | .
O=C(Nc1nnc(-c2cccs2)o1)c1cccc(C(F)(F)F)c1 | 5.17µM* | 72.7 | 5.17µM* | 0.112µM* | 3.0 | 0.112µM*
CCn1c(CNc2ccc(C)cc2C)nnc1SCC(=O)N1CCCc2ccccc21 | ? | -22.9 | 10.3µM* | -28.9% | 8.6 | 2.9%
Cc1ccc(NS(=O)(=O)c2ccc(N3CCN(c4ccc(O)cc4)CC3)c([N+](=O)[O-])c2)c(C)c1 | 16.4µM* | ? | ? | ? | 12.7 | ?
CC1(C)CC(C)(O)N(Cc2ccccc2)C(=S)N1 (configuration not stated) | -12.1% | -15.1 | 0.7% | 15.8µM* | -1.4 | 12.6µM*
O=C(COc1ccccc1-c1ccccc1)NCCN1C(=O)S/C(=C\c2cccnc2)C1=O | 16.4µM* | -0.8 | 16.4µM* | 20µM* | 0.5 | -42.0%
Cc1ccnc(NC(=O)c2ccc(S(=O)(=O)NCc3ccco3)cc2)c1 | ? | -1.0 | 20.6µM* | . | -5.8 | .
COc1ccccc1OCc1ccc(C(=O)Nc2cc(OC)c(OC)c(OC)c2)o1 | ? | ? | ? | -10.1% | -1.1 | 11.4%
Cn1c(=O)c2c(nc(N3CCC(C(N)=O)CC3)n2CCSc2nc3ccccc3s2)n(C)c1=O | ? | 13.1 | ? | -2.5% | -2.8 | -0.9%
c1ccc2nc3c(ccc4ccccc43)cc2c1 | -14.2% | 6.7 | 0.1% | . | -4.2 | .
Cc1ccc2cc(C(=O)O)[nH]c2c1 | . | . | . | . | -8.8 | .
O=C1CC(NS(=O)(=O)c2ccc([N+](=O)[O-])cc2)CN1c1ccc(Cl)cc1 (configuration not stated) | 16.4µM* | -6.3 | ? | . | 3.9 | .
SMILES | TDP1 cell noCPT | IL-1B inflam inh | DT40 TDP1 CPT | Gal4-VP16 FLuc | LDHA block | RORg inh
CCOc1ccc(CCNC(=O)c2nn(C)c3c2CSc2ccc(C)cc2-3)cc1OCC | 13µM* | . | ? | . | -4.9 | .
CC(C)c1ccc(NC(=O)CSc2nc(=O)n(Cc3cccnc3)c3c2CCC3)cc1 | 25.9µM* | . | ? | . | 2.4 | .
COc1ccccc1CCNC(=O)C(=O)NCC(c1cccs1)S(=O)(=O)c1ccccc1 (configuration not stated) | ? | . | ? | . | -2.8 | .
O=C(COc1ccc(Br)cc1Br)NC(=S)Nc1cccc(CO)c1 | 2.9% | -6.0 | ? | 8.91µM* | -6.8 | 1.41µM*
Cc1ccc(C(=O)OC(C)C(=O)Nc2ccc3c(c2)OCO3)cc1O (configuration not stated) | . | . | . | . | -6.4 | .
Cc1ccc(-n2nc(C(=O)N3CCN(c4cccc(C(F)(F)F)c4)CC3)c(=O)n(C)c2=O)cc1 | 18.4µM* | . | ? | . | 3.6 | .
CCc1cccc(C)c1NC(=O)CSC1CCCC1 | . | . | . | . | -2.3 | .
COc1ccccc1-c1nc2cc3ccccc3cc2nc1-c1ccccc1OC | ? | -12.7 | ? | -8.0% | 3.7 | -1.6%
CCOC(=O)c1cc(C)sc1NC(=O)c1ccc(Cl)s1 | -17.0% | -11.8 | -14.7% | 3.8% | -4.1 | -1.3%
Cc1nc2cc(NC(=O)COc3cccc(C)c3C)ccc2o1 | . | . | . | . | -1.9 | .
Cc1nn(CCC(=O)Nc2ccc(Cl)cc2)c(C)c1S(=O)(=O)N1CCCCC1 | 14.6µM* | . | 20.6µM* | . | -2.2 | .
O=C(NNc1nc2c(F)cccc2s1)c1cc(=O)c2ccccc2o1 | ? | 0.0 | ? | ? | 11.0 | 10µM*
Cc1ccc(S(=O)(=O)N2CCCCC2)cc1NC(=O)COC(=O)CNC(=O)c1cc(Cl)cc([N+](=O)[O-])c1 | -3.9% | -5.2 | -19.1% | 1.4% | -2.1 | 13.0%
Cc1ccc2c(COC(=O)CNS(=O)(=O)c3ccc(C)c(C)c3)cc(=O)oc2c1 | . | . | . | . | 8.0 | .
Cc1ccc(CSC2=Nc3ccccc3C3=NC(CC(=O)NC4CCCCC4)C(=O)N23)cc1 (configuration not stated) | 1.16µM* | . | 1.16µM* | . | -1.8 | .
CCOC(=O)c1ccccc1NC(=O)c1ccc(N2CCCCS2(=O)=O)cc1Cl | . | . | . | . | -0.1 | .
CC1CCC(NC(=O)CN2CCC(c3nc4ccccc4o3)CC2)CC1 (configuration not stated) | . | . | . | . | 3.1 | .
COc1cc(OC)c(OC)cc1/C=N/NC(=O)c1cnccn1 | -11.7% | -4.8 | -5.0% | -5.4% | 5.7 | -2.2%
Cc1cccc(Oc2coc3cc(OCC(=O)NC4CCCCC4)ccc3c2=O)c1 | 23.1µM* | . | 20.6µM* | . | -6.5 | .
COc1cccc(CNc2nc3cc(-c4ccccc4C)sc3c(=O)n2C)c1OC | 23.1µM* | ? | 14.6µM* | . | -2.3 | .
COC(=O)c1c(NC(=O)COC(=O)[C@@H](NS(=O)(=O)c2ccc(C)cc2)C(C)C)sc2c1CCC2 | 23.1µM* | -28.9 | ? | -21.1% | -1.7 | 3.9%
